PTHR1 ag = activates the human parathyroid hormone receptor PTHR1 | Q03431 | HEK293 GP2 PTHR1 cells, GloSensor cAMP luminescence, 1 h | Potency, µM (titrated, usually from 115 µM), actives largely listed as activators | actives 0.075% (n = 410,000); further: nearly all actives have a fitted effect of over 55% in size
Target sequence (Q03431 whole entry, looked up): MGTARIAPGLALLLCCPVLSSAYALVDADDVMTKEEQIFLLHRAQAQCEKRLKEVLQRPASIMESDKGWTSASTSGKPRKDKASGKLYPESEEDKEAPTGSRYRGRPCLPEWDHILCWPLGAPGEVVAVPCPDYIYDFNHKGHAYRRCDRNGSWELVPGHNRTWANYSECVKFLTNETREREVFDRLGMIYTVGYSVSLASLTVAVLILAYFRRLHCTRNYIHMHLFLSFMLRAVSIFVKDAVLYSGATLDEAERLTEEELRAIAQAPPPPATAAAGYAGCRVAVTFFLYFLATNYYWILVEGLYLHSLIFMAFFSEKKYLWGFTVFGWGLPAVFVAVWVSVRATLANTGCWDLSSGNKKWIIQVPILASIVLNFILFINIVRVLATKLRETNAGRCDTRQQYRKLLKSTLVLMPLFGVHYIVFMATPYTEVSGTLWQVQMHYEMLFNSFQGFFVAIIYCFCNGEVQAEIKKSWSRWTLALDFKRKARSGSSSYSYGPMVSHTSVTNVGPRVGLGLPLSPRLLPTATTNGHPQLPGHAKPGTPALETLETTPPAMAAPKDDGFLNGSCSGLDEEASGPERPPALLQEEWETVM
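HEK-293-derived GP2 cells expressing PTHR1 and a GloSensor cAMP reporter, 3,000/well, plated overnight, given luciferin plus IBMX (each 0.5 mM as added) for 1 h at 37 °C, then compound for 1 h at 37 °C. Luminescence was read after 15 min at room temperature.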
GLP1R cytotox = cytotoxic in the GLP-1 receptor inverse agonist counter-screen | Potency, µM (top dose mostly 38.3 µM), hits mostly inhibitors | actives 0.13% (n = 410,000) | HEK293 cAMP-luciferase reporter cells, luminescence, 24 h;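 further: loss of luciferase light is scored as toxicity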
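Compound-treated cells are incubated 24 hr at 37 deg C under 5% CO2 after a 12 hour attachment period, then luciferase detection reagent is added and luminescence is measured following 12 min at room temperature; lowered signal indicates toxicity.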
GLP-1R inv ag = acts as inverse agonist at human GLP-1 receptor; P43220; AID 624417; Potency, µM (series often up to 38.3 µM), actives largely listed as inhibitors; actives 1.6% (n = 410,000); HEK293 GLP-1R CRE-luciferase, luminescence, 24 h; GLP-1R form is constitutively active; further: nearly all actives have a fitted effect of over 55% in size
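Using stably transfected HEK293 (constitutively active GLP-1R, cAMP-luciferase reporter), compounds were incubated 24 hr and luciferase measured by luminescence.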
GLP-1R agonist = GLP-1 receptor (human) agonism; actives 0.007% (n = 380,000); AID 624172; P43220; Potency, µM (highest dose often 45.6 µM), hits mostly activators; HEK293 GLP-1R CRE-luciferase, luminescence, 4-6 h; cells express a hypersensitive GLP-1R form
Large screens that a line does not name were inactive. Compounds with a hit are over-represented: about 1.7% of the library has one in this group of screens. The call rests on the fitted dose curve; in most records, active means well fitted curve in the direction sought with a large enough effect; inconclusive means small, poorly fitted or top-dose-only effect, or another doubt; inactive means no such curve, though single readings can be large; an effect the other way counts as inactive or inconclusive.

C=C1C(=O)OC2CC3(C)OC3CCC(C)=CC(OC(C)=O)C12 (stereo unspecified)	GLP1R cytotox inconclusive, GLP-1R inv ag inconclusive
O=C(C1CCCN(S(=O)(=O)c2cccc3nsnc23)C1)N1CCN(c2cccc(Cl)c2)CC1 (stereo unspecified)	none
O=c1[nH]c(=S)[nH]c(O)c1N=Nc1ccc2c(c1)OCO2	GLP1R cytotox 10µM
CN1C(CC(O)c2ccccc2)CCCC1CC(O)c1ccccc1 (stereo unspecified)	GLP-1R agonist inconclusive
CC(C(=O)c1cn(C)c2ccccc12)c1ccccc1 (stereo unspecified)	GLP-1R inv ag inconclusive
N#CC(C#N)=C1C=CC=CN1/C(=C\c1ccco1)C(=O)c1ccc(Cl)cc1	GLP-1R inv ag 5.6µM
N=C(N)SCc1ccc(Cl)cc1Cl	GLP1R cytotox inconclusive, GLP-1R inv ag 7.08µM
O=C(NC(c1ccc(-c2ccccc2)cc1)c1cnccn1)C1CCN(Cc2ccc(Oc3ccccc3)cc2)CC1 (stereo unspecified)	GLP1R cytotox inconclusive, GLP-1R inv ag 3.98µM
CC(=O)Nc1c(Br)cc2c(c1Br)Cc1cc([N+](=O)[O-])ccc1-2	none
COc1ccc2nc3cc(Cl)ccc3c(Nc3ccc(O)c(CN4CCN(C)CC4)c3)c2c1	GLP-1R inv ag inconclusive
Cc1ccc(C)c(NC(=O)C(Sc2nc3ccc(C)cc3[nH]2)c2ccccc2)c1 (stereo unspecified)	GLP1R cytotox inconclusive, GLP-1R inv ag 3.16µM
COc1ccccc1Cc1c(-c2ccc(C)cc2)nc2cc(C)c(Br)c(C)n12	GLP-1R inv ag inconclusive
O=C(C[C@@H]1CC[C@@H]2[C@H](COC[C@H](O)CN2Cc2cccc(C(F)(F)F)c2)O1)NCc1ccc(Cl)cc1	GLP-1R inv ag 10µM (no result: GLP-1R agonist)
O=C1C=C(N2CCOCC2)c2ccccc2C1=O	GLP1R cytotox 11.2µM, GLP-1R inv ag inconclusive
CCCCCSc1cc(O)c(C(CNC)C(C)C)cc1OC (stereo unspecified)	GLP-1R inv ag 10µM
OCCN1C2CCC1CC(O)(c1ccc(F)cc1)C2 (stereo unspecified)	none
Cc1cc(N/N=C/c2ccc(O)c(C)c2O)nc(-c2ccccc2O)n1	GLP1R cytotox 10µM, GLP-1R inv ag inconclusive
CC1(S(=O)(=O)O)CC(=O)c2ccccc2C1=O (stereo unspecified)	none
COc1cccc(-c2nnc3n(Cc4ccccc4Cl)c(=O)c4ccccc4n23)c1O	GLP-1R inv ag inconclusive (no result: GLP-1R agonist)
CCCCNc1ccc2c3c(cccc13)C(=O)N(CCCC)C2=O	GLP-1R inv ag 7.1µM
O=C(CCC(=O)N1C[C@H]2C[C@@H](C1)c1cccc(=O)n1C2)NCc1cccc(C(F)(F)F)c1	none
CCOc1ccccc1NC(=O)NCc1ccc2c(c1)CCN2C(=O)c1ccccc1	none (no result: GLP-1R agonist)
CN(C)CCN(C(=O)CCS(=O)(=O)c1ccccc1)c1nc2cc3c(cc2s1)OCO3	GLP1R cytotox inconclusive, GLP-1R inv ag inconclusive
COc1cccc(N2CCN(c3c4c(nc5nncn35)CCC4)CC2)c1	none (no result: GLP-1R agonist)
CC(N)C(=O)c1ccccc1 (stereo unspecified)	none (no result: PTHR1 ag, GLP1R cytotox, GLP-1R inv ag)
Cc1ccc(C)c(NC(=O)Cn2nc(C)c3nn(-c4ccc(Cl)cc4)c(C)c3c2=O)c1	none (no result: GLP-1R agonist)
CCN(CC)C(=O)c1ccc(NC(=O)COc2ccc([N+](=O)[O-])cc2Cl)cc1	GLP-1R inv ag inconclusive
CCN(CC)CC(O)c1ccc(C2CCCC2)cc1 (stereo unspecified)	GLP-1R inv ag 7.1µM
Cc1cccc(C(=O)Nc2ccc(C(=O)OCc3cc(=O)n4nc(C5CC5)sc4n3)cc2)c1	none (no result: GLP-1R agonist)
O=C(CNC(=O)OCc1ccccc1)Nc1ccc(Br)cc1C(=O)c1ccccc1Cl	GLP-1R inv ag inconclusive
Cc1ccc([C@H]2C[C@@H](O)[C@H](n3cc(COC(=O)c4ccccc4)nn3)CN2CC2CCCCC2)cc1	none
CN(Cc1ccccc1)C(=O)c1ccc(Nc2nc(C(N)Cc3ccc(C(F)(F)F)cc3)cs2)nc1 (stereo unspecified)	GLP1R cytotox inconclusive, GLP-1R inv ag inconclusive
Cn1nc(C(C)(C)C)cc1C(=O)N1CCCCC1c1cc(C(=O)Nc2ccc(F)c(Cl)c2)no1 (stereo unspecified)	GLP-1R inv ag 10µM
COc1cc(OC)c(NS(=O)(=O)c2cc(-c3cnc(C4CC4)o3)ccc2C)cc1Cl	GLP-1R inv ag inconclusive (no result: GLP-1R agonist)
Cc1ccc(NC(=O)N2CCN(c3cc(-c4noc(C)n4)ccc3C)CC2)c(F)c1	GLP-1R inv ag inconclusive
C=C1C(=O)O[C@H]2C[C@H]1[C@@H](OC(C)=O)C/C(C)=C/CC/C(C)=C\CC[C@]2(C)O	GLP1R cytotox inconclusive, GLP-1R inv ag 7.08µM
CN1CCN(c2ccc(NC(=S)NC(=O)/C=C/c3ccco3)cc2)CC1	GLP1R cytotox inconclusive
CCCCc1ccc(C2C3=C(CC(C)(C)CC3=O)NC3=C2C(=O)c2ccccc23)cc1 (stereo unspecified)	GLP1R cytotox inconclusive, GLP-1R inv ag 3.55µM
O=C1C=C(N2CC2)c2ccccc2C1=O	none
COc1ccc([C@H]2C[C@@H](O)[C@H](n3cc(COC(=O)c4ccccc4)nn3)CN2CC2CCCCC2)cc1	GLP-1R inv ag 11.2µM
O=C(Nc1ccc([N+](=O)[O-])cc1)Nc1ccc(OC(F)F)c(Cl)c1	GLP1R cytotox inconclusive, GLP-1R inv ag 3.55µM
N#Cc1c(N)n(C2OC(CO)C(O)C2O)c2ncnc(N)c12 (stereo unspecified)	GLP1R cytotox inconclusive, GLP-1R inv ag inconclusive
N#CC1=C(N)C2=CCCC[C@H]2[C@H](c2ccccc2)C1(C#N)C#N	GLP-1R inv ag 4.47µM
O=c1[nH]c(=S)[nH]c(O)c1N=Nc1ccc2c(c1)OCCO2	GLP1R cytotox inconclusive, GLP-1R inv ag inconclusive
COc1ccc([N+](=O)[O-])c(S(=O)(=O)c2ccc(Cl)cc2)n1	GLP1R cytotox 10µM, GLP-1R inv ag inconclusive
CCCCNc1cc(C)nc(NCc2ccccc2)n1	GLP1R cytotox 11.2µM, GLP-1R inv ag inconclusive
C[C@@H]1CCCCO[C@H](CN(C)Cc2ccc(C(F)(F)F)cc2)[C@H](C)CN([C@@H](C)CO)C(=O)c2cc(NC(=O)Cc3ccccc3)ccc2O1	GLP1R cytotox inconclusive, GLP-1R inv ag 2.8µM
CCCCCSc1cc(OC)c(CCN(C)C)cc1OC	GLP-1R inv ag inconclusive
O=C(CCOc1cccc(Br)c1)Nc1ccc(F)c(S(=O)(=O)N2CCOCC2)c1	GLP1R cytotox inconclusive, GLP-1R inv ag 10µM
Cn1cc(SCC(=O)Nc2nc3ccccc3s2)c2ccccc21	GLP1R cytotox inconclusive, GLP-1R inv ag 10µM
CC(=O)[C@@]1(O)CC[C@@H]2[C@@H]3CCC4=CC(=O)CC[C@]4(C)[C@]3(F)[C@@H](O)C[C@@]21C	none (no result: PTHR1 ag, GLP1R cytotox, GLP-1R inv ag)
COc1cccc(/C=C/c2nc(C#N)c(NC3CCCCC3)o2)c1	none (no result: GLP-1R agonist)
COc1cccc(CN(C)C[C@@H]2OCc3ccccc3-c3c(n(C)c4ccccc34)C(=O)N([C@@H](C)CO)C[C@H]2C)c1	GLP1R cytotox inconclusive, GLP-1R inv ag 10µM
C=C/C=C/CC1=C(C)[C@@H](OC(=O)[C@@H]2[C@@H](/C=C(\C)C(=O)OC)C2(C)C)CC1=O (tested in a mixture with another compound)	none (no result: PTHR1 ag, GLP1R cytotox, GLP-1R inv ag)

Assay outcomes (PubChem BioAssay)
